# TR SRC2 fluor cs – Total Fluorescence Counterscreen for Inhibitors of the Interaction of Thyroid Hormone Receptor and Steroid Receptor Coregulator 2 | TRb/SRC2 Texas Red total fluorescence interference | hit rate 0.29% among 280,000 | AID 1479, 2009 | Potency, µM (series often up to 106 µM), for the others: at the highest dose fluorescence change, negative = quenching; active means well fitted curve in either direction with a large enough effect; inconclusive means small, poorly fitted or top-dose-only effect; further: on the % scale 0 is the no-effect control and ±100 the full control effect
#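 Human TRb ligand-binding domain at 0.6 uM with 20 nM Texas Red SRC2 peptide in Tris buffer containing 1 uM T3 and 5% DMSO, incubated with compound 5 h at ambient temperature. Total fluorescence (555/632 nm) calculated as parallel + 2 × perpendicular.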
# GoLoco inh red – qHTS Assay for Inhibitors of RGS12 GoLoco Motif Activity (Red Fluorophore). Potency, µM (highest dose often 61.6 µM), without a hit: at the top dose activity, negative = inhibition, hits mostly inhibitors. Guanine nucleotide-binding protein G(i) subunit alpha-1 (Homo sapiens), P63096. Gai1:RGS12 GoLoco peptide FP, rhodamine, 10 min. hit rate 0.44% among 230,000; active means well fitted inhibition curve with a large enough effect, not every such curve was filed as active; inactive means no such curve, though single readings can be large or run the other way; further: on the % scale 0 is the no-effect control and ±100 the full control effect; nearly all actives have a fitted effect of over 30% in size
# TRb-SRC2 inh – qHTS for Inhibitors of the Interaction of Thyroid Hormone Receptor and Steroid Receptor Coregulator 2; AID 1469, 2008; Thyroid hormone receptor beta (Homo sapiens), P10828; Potency, µM (titrated, usually from 106 µM), without a hit: top-dose activity change, negative = inhibition, actives largely listed as inhibitors; hit rate 0.065% among 280,000; TRbeta-SRC2 peptide binding, fluorescence polarization; receptor liganded with 1 µM T3;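 further: plate controls were bound peptide for no effect and peptide without receptor for full effect; nearly all actives have a fitted effect of over 50% in size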
#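 Binding of a 20-amino-acid Texas Red SRC2 peptide (20 nM) to TRb ligand-binding domain (0.6 uM) with agonist T3 at 1 uM was followed by fluorescence polarization after a 5 hr room-temperature incubation.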
# Apoferritin bind – qHTS Assay for Identification of Novel General Anesthetics; Ferritin light chain (Equus caballus), P02791; apoferritin/1-aminoanthracene competitive binding, fluorescence; Potency, µM (titrated, usually from 77.5 µM), without a hit: top-dose activity change, negative = displacement, hits mostly inhibitors; hit rate 0.074% among 350,000; further: on the % scale 0 is the no-effect control and ±100 the full control effect; nearly all actives have a fitted effect of over 20% in size
#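 Steps: apoferritin (10 uM) was premixed with half-saturated 1-AMA in PBS, compounds were pin-transferred, plates stood 10 min at room temperature, fluorescence was read at 380/535 nm, and curves were fitted with a Hill equation.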
# ERG Ets-DNA blk – qHTS for Small Molecule Inhibitors of the ERG Ets/DNA interaction. Potency, µM (top dose mostly 76.9 µM), for the others: at the highest dose FP activity, negative = inhibition, hits mostly inhibitors. AID 624246, 2012. fluorescence polarization, His-ERG Ets domain / labelled DNA. hit rate 0.028% among 370,000. Transcriptional regulator ERG (Homo sapiens), P11308; active means well fitted inhibition curve with a large enough effect in the polarisation, with a control signal flat; inconclusive means small, poorly fitted or top-dose-only effect, or effect the other way, or a change in a side signal; inactive means no such curve, though single readings can be large or run the other way; the % refers to the polarisation;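 further: polarization taken with two DNA probes labelled with fluorescein and Texas red; % of control where 0% means no effect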
# Target sequence (P11308 whole entry, looked up, the tested form may be a part): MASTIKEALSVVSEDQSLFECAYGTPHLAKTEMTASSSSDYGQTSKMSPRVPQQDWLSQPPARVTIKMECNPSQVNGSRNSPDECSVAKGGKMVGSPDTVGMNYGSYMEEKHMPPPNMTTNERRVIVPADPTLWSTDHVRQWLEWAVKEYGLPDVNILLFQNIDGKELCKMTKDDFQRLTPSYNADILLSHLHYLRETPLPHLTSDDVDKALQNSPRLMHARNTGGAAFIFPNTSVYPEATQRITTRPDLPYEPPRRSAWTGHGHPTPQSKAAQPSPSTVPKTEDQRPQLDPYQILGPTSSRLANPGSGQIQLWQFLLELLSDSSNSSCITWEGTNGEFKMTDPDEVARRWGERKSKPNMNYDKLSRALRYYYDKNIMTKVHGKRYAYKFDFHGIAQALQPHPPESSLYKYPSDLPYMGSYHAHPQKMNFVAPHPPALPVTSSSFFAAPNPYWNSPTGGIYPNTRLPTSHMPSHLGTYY
#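 His-tagged ERG Ets domain (1 uM in the protein solution; 300mM KCl, 50mM Tris-HCl, 1mM EDTA, 1mM DTT, pH 7.5) received compound, then a probe mix of 5 nM fluorescein-DNA and 100nM Texas-615-DNA. Fluorescence polarization was read for both dyes.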
# * marks the source's active call; other numbers are inactive results; u = inconclusive; x = no result shown; [ ] = dose if it differs, or a comment. A selection: hits, their analogues and other compounds. The true share with any hit is near 0.44%. Unless noted, the call rests on the fitted dose curve; in most records, active means well fitted curve in the direction sought with a large enough effect; inconclusive means small, poorly fitted or top-dose-only effect, or another doubt; inactive means no such curve, though single readings can be large; an effect the other way counts as inactive or inconclusive. Potency means the concentration at half of the fitted maximal effect.
SMILES,TR SRC2 fluor cs,GoLoco inh red,TRb-SRC2 inh,Apoferritin bind,ERG Ets-DNA blk
CCn1c(CSc2nnc(-c3ccncc3)n2CCOC)nc2cc(C(=O)O)ccc21,50.1µM*[fluorescent],11.2µM*,12.6µM*,-0.8%,5.01µM*
CC[C@H](C)[C@H](NC(=O)[C@H](Cc1ccc(O)cc1)NC(=O)[C@H](Cc1cnc[nH]1)NC(=O)[C@H](CCCNC(=N)N)NC(=O)[C@H](CC(C)C)NC(=O)[C@H](C)NC(=O)[C@H](CO)NC(=O)[C@H](Cc1ccc(O)cc1)NC(=O)[C@H](Cc1ccc(O)cc1)NC(=O)[C@H](CCCNC(=N)N)NC(=O)[C@H](C)NC(=O)[C@H](CC(C)C)NC(=O)[C@H](CC(=O)O)NC(=O)[C@H](CCC(=O)O)NC(=O)[C@H](C)NC(=O)[C@@H]1CCCN1C(=O)[C@H](C)NC(=O)[C@H](CC(=O)O)NC(=O)[C@H](CCC(=O)O)NC(=O)CNC(=O)[C@@H]1CCCN1C(=O)[C@H](CC(N)=O)NC(=O)[C@H](CC(=O)O)NC(=O)[C@@H]1CCCN1C(=O)[C@H](CCCCN)NC(=O)[C@H](CO)NC(=O)[C@@H]1CCCN1C(=O)[C@@H](N)Cc1ccc(O)cc1)C(=O)N[C@@H](CC(N)=O)C(=O)N[C@@H](CC(C)C)C(=O)N[C@H](C(=O)N[C@H](C(=O)N[C@@H](CCCNC(=N)N)C(=O)N[C@@H](CCC(N)=O)C(=O)N[C@@H](CCCNC(=N)N)C(=O)N[C@@H](Cc1ccc(O)cc1)C(N)=O)[C@@H](C)O)[C@@H](C)CC,-2.2%,x,0.4%,-11.6%,x
Cc1ccc2c(c1)S/C(=C/c1ccc[n+](C)c1)N2CCO,-1.2%,8.91µM*,3.8%,-14.9%,0.7%
BrC1CCC(Br)C(Br)CCC(Br)C(Br)CCC1Br (centres undefined),-3.2%[201 µM],x,-5.5%[201 µM],x,x
Cn1nc(-c2ccccc2)nc1-c1ccccc1,x,x,x,x,2.3%
CC(=O)N1CCN(C(=S)c2cccc([N+](=O)[O-])c2)CC1,-2.3%,-0.3%,7.6%,1.0%,2.2%
O=[N+]([O-])c1ccc(N2CCN(C(=S)c3cccc([N+](=O)[O-])c3)CC2)cc1,-0.2%,12.6µM*,4.0%,-3.6%,-4.2%
CCOc1ccc(C(=O)CSc2nnc3ccccn23)cc1,-2.9%,5.8%,-1.5%,-7.9%,5.6%
CCC(C)NC(=O)c1ccc(-n2c(-c3ccccc3)cc3c2CCCC3)cc1 (centres undefined),1.78µM*[quencher],x,-13.2%,41.7%,2.9%
CC(C)CCCCCCCCCCCCCCC(=O)O,-1.8%[201 µM],x,8.9%[201 µM],x,x
CC1OC23CCCCC2C(C#N)(C(=N)O3)C1(C#N)C#N (centres undefined),2.9%,-31.4%,-12.0%,77.9%,-4.2%
O=C(CSc1nnc(-c2ccccc2)o1)c1cccc([N+](=O)[O-])c1,11.2µM*[quencher],x,-8.2%,-10.3%,-3.2%
CCOc1ccc(NCc2cccn2-c2nnc(N3CCC(C(=O)NCCc4ccc(OC)c(OC)c4)CC3)s2)cc1,35.5µM*[quencher],x,-8.1%,132.1%,0.3%
Cn1c(NC2CCCCC2)cc(=O)n(C)c1=O,x,x,x,3.1%,-2.8%
CC1OC2(C)OC(=N)C1(C#N)C(C#N)(C#N)C2c1ccccc1 (centres undefined),3.7%,-15.0%,4.6%,284.4%,-15.0%
Cc1cc(I)ccc1Nc1c(C(=O)NOCC2CC2)cc(F)c(F)c1F,-15.1%,x,12.7%,-13.4%,x
CCC(C)(C)C(=O)Nc1cc([N+](=O)[O-])ccc1F,0.1µM*[quencher],-8.6%,-21.5%[53 µM],u,-4.9%
CCCNc1nc(C#N)nc(Nc2ccccc2)n1,x,x,x,-8.3%,x
C/C(N)=C(/C#N)C(=O)COC(=O)CC12CC3CC(CC(C3)C1)C2,-0.8%,11.9%,-5.4%,17.8µM*,1.5%
COc1ccc(CCNC(=O)Cc2ccc(OCc3ccccc3)c(OC)c2[N+](=O)[O-])cc1OCc1ccccc1,-0.7%,36.2%,8.9%,35.5µM*,-4.4%
C=CC1CN2CCC1C[C@H]2C(O)c1ccnc2ccc(OC)cc12 (some centres undefined),x,8.2%,-1.5%,-4.7%,x

# Source: PubChem (National Center for Advancing Translational Sciences (NCATS))
